# Cav3 T inh = inhibitors of human Cav3.2 T-type calcium channel; actives 4% (n = 100,000); B-score at 10 µM; Cav3.2-expressing cells, Fluo-4 calcium fluorescence FDSS; stronger effect = lower value; O95180;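 active = single-dose well whose peak fluorescence ratio is a statistical outlier from its plate by either plate-standardised score or position-corrected B-score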
# M1 agonist = agonists of M1 muscarinic receptor; CHO-M1 cells, Fluo-4 calcium fluorescence, agonist mode; stronger effect = higher value; B-score at 10 µM; actives 3% (n = 64,000);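 active = fluorescence rise, raw or as B-score row- and column-corrected plate score, outside the 99.7% band of its plate's samples, either direction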
# M1 antag = M1 muscarinic receptor (rat) antagonism; B-score at 10 µM; actives 3.4% (n = 64,000); CHO-M1 cells, Fluo-4 calcium, ACh EC80 antagonist mode; stronger effect = lower value; P08482; AID 628;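 active = calcium fluorescence response, raw or row-and-column corrected B-score, differing from the plate sample mean either way at a set confidence level, mostly lower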
# PLAP act = activators of human placental alkaline phosphatase | purified PLAP enzyme, luminescent substrate read-out; stronger effect = higher value | activation fold at 20 µM | actives 1.2% (n = 96,000); in the data active = activation fold above about 2
# Target sequence (P05187 whole entry, looked up): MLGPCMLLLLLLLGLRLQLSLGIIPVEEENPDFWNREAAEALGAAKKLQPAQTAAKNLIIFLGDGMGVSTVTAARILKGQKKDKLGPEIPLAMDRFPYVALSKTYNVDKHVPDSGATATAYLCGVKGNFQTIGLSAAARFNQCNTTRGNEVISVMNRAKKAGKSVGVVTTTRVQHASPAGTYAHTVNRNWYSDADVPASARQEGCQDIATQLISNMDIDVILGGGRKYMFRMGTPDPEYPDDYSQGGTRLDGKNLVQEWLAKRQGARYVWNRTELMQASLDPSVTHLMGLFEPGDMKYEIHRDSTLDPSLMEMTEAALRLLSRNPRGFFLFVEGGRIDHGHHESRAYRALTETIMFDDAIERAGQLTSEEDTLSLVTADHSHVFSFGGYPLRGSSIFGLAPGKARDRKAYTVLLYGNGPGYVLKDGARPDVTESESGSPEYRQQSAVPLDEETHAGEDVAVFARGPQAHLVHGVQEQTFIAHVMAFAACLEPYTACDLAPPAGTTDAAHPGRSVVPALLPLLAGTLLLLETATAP
# M1 antag conf = confirmation of rat M1 muscarinic receptor antagonists. shares compounds with M1 antag. CHO-M1 cells, Fluo-4 calcium, ACh EC80 antagonism; stronger effect = lower value. actives 43% (n = 1,700). calcium response (max-min fluorescence) at 10 µM;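 active = calcium response below the same-plate mean of wells given acetylcholine alone at its 80%-effect dose, minus 3 SD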
# mGluR4 antag = acts on human mGluR4 in M1 antagonist selectivity test. CHO-mGluR4 calcium flux, Fluo-4 fluorescence, glutamate EC80; stronger effect = lower value. AID 678. actives 0.9% (n = 1,700). fluorescence response (max-min) at 10 µM. shares compounds with M1 antag;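 active = fluorescence response below the plate's average for near-maximal glutamate wells, less 3 SD of those wells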;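 also: raw unnormalized fluorescence span taken in the window right after glutamate addition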
# Numbers stand for hits; i = inactive; nt = not tested or not shown. Sampled rows, rich in hits. Any-hit rate of the full collection: about 7.6%.
SMILES,Cav3 T inh,M1 agonist,M1 antag,PLAP act,M1 antag conf,mGluR4 antag
CCCCOc1ccc(CN2CCC(O)CC2)cc1,i,i,-2.2,i,i,i
O=C(CN1CCCc2ccccc21)NC(=O)NCc1ccco1,i,i,i,i,nt,nt
CCNC(=O)n1nccc1C(C)Oc1ccc(Cl)cc1 (stereo not drawn),i,nt,nt,i,nt,nt
O=C(C1CCCN(Cc2ccccc2Br)C1)N1CCCCC1 (stereo not drawn),i,i,-2.3,i,397,i
COc1ccc(C2=NN(C(=O)CSc3cn(C)c4ccccc34)C(c3ccc(OC)cc3)C2)cc1 (stereo not drawn),i,nt,nt,i,nt,nt
OC(COc1ccc(C2C=CCC2)cc1)CN1CCCCC1 (stereo not drawn),i,i,-4.1,i,422,i
CCn1c(SCc2ccccc2)nnc1-c1ccc(S(=O)(=O)N2CCCCC2)cc1,i,i,-2,i,i,i
COc1ccc(C(CNC(=O)c2ccc(OCC3CCCO3)cc2)N2CCOCC2)cc1 (stereo not drawn),i,i,i,i,nt,nt
Cn1c(SCC(=O)Nc2nccs2)nnc1-c1ccncc1,i,i,-6.1,i,i,i
CN1/C(=C\C(=O)c2ccco2)c2ccccc2CC1(C)C,i,i,-2.9,i,i,i
C/C(=N\NS(=O)(=O)c1ccc(Cl)cc1)c1ccc(O)cc1,i,nt,nt,i,nt,nt
CC(C)(C)C(=O)C(Oc1cccc2nonc12)n1cncn1 (stereo not drawn),i,i,i,i,nt,nt
COc1ccccc1CN1CCCC(C(=O)N(C)Cc2ccccc2)C1 (stereo not drawn),i,i,-3.8,i,513,i
Cc1nc2ccccn2c1/C(O)=C1\C(=O)C(=O)N(CCCN(C)C)C1c1ccc(F)cc1 (stereo not drawn),nt,i,i,nt,nt,nt
CCOc1cc(C#N)c(NC(=O)c2ccco2)cc1OCC,i,i,-11,i,i,i
CCOC(=O)c1oc2ccc(CNCCO)c(Cl)c2c1C,i,i,-1.9,i,519,i
CCc1ccccc1N(C(=O)CCC(=O)Nc1cc(C)on1)C(C(=O)NC1CCCC1)c1ccco1 (stereo not drawn),i,i,i,i,nt,nt
CCc1cc2c(=O)c(-c3cnn(-c4ccccc4)c3)coc2c(CN2CCOCC2)c1O,i,i,-4.2,i,i,i
CC(C)OC(=O)CSc1nnc(-c2ccc(O)cc2)n1Cc1ccccc1,i,i,-3.3,i,i,i
COCCNC(=O)NC1(C(F)(F)F)Oc2ccc(Cl)cc2O1 (stereo not drawn),i,i,i,i,nt,nt
CCc1c(C(=O)O)[nH]c2ccc(Br)cc12,i,i,i,i,nt,nt
COc1ccccc1N1CCN(C(=O)Cc2cccs2)CC1,i,i,-1.9,i,i,i
O=C(CN1CCN(c2ccccn2)CC1)N1c2ccccc2Sc2ccc(C(F)(F)F)cc21,-6.2,i,-4,i,450,i
CSCc1cc(N2CCOCC2)nc(SCc2ccc(Cl)c(Cl)c2)n1,i,nt,nt,i,nt,nt
COc1ccc(C(=O)N/N=C/c2ccc3cccc(OCc4ccccc4)c3n2)cc1,i,nt,nt,i,nt,nt
SMILES,Cav3 T inh,M1 agonist,M1 antag,PLAP act,M1 antag conf,mGluR4 antag
COC(=O)c1ccccc1NC(=O)c1cc(-c2cccs2)on1,i,i,-2.6,i,i,i
CCOC(=O)c1sc(NC(=O)CSc2nncs2)c(C(=O)OCC)c1C,i,i,-5,i,i,i
CCc1[nH]nc2c1C(c1ccsc1)C(C#N)=C(N)O2 (stereo not drawn),i,nt,nt,nt,nt,nt
O=S(=O)(Nc1ccc2c(c1)OCCO2)c1cccc2nsnc12,nt,i,-2.7,i,362,i
CCOC(=O)N1CCN(C(=O)c2ccc3c(c2)sc2nc(-c4ccccc4)cn23)CC1,i,i,-2.9,i,397,i
Cc1c(CN2CCN(c3cccc(C(F)(F)F)c3)CC2)c(=O)n(-c2ccccc2)n1C,i,i,-4.4,i,458,i
CCOC(=O)CNC(=O)CSc1nc(NCc2ccccc2)nc(N(C)C)n1,i,i,-1.8,i,i,i
O=C(CC(c1ccccc1)c1cc(Cl)ccc1O)N1CCOCC1 (stereo not drawn),i,i,-2.6,i,i,i
CS(=O)(=O)N(CC(=O)N1CCCC1)c1cccc(Cl)c1,nt,nt,nt,i,nt,nt
COc1ccc(CNC(=O)COC(=O)c2n[nH]c3ccccc23)cc1OC,i,i,i,nt,nt,nt
Cc1cccc(Cn2c(N3CCCCC3C)nc3c2c(=O)[nH]c(=O)n3C)c1 (stereo not drawn),-3.8,i,-4.2,nt,90,i
O=C(NNC(=O)c1ccccc1O)c1ccc(Cl)cc1,i,nt,nt,i,nt,nt
